Source: PubChem BioAssay
FECH inh: inhibitors of human ferrochelatase | hit rate 3.3% among 20,000 | P22830 | purified FECH, Ni-mesoporphyrin absorbance 550 nm | calls only at 10 µM (by protocol);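 active = enzyme reaction rate more than 3 SD below the solvent-only control wells on the same plate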;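 note: lower slope than DMSO wells means FECH inhibition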
Target sequence (P22830 whole entry, looked up): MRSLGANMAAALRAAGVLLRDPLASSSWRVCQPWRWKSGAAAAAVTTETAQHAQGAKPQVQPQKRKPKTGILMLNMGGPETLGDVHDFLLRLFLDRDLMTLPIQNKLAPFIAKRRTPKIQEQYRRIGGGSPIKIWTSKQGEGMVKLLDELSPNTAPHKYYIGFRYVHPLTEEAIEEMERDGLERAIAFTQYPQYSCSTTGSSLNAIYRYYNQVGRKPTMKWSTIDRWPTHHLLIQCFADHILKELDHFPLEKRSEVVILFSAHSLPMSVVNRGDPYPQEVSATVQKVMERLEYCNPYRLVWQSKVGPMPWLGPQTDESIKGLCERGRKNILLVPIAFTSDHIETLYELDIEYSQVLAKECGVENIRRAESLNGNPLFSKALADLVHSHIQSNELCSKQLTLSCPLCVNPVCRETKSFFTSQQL
Numbers without * were called inactive; i = inactive; + = active, no number. The entries come from a sample that favours hits as a whole.

SMILES	FECH inh
Cc1nnsc1CN(C)Cc1ncc[nH]1	i
Cc1ccc(NC(=O)CN2CCN(Cc3cc(C)ccc3C)S2(=O)=O)cc1	i
CC(C)N1CCN(C(=O)c2[nH]cnc2C(=O)NCC(C)(C)C)CC1	i
O=C1CC2(CCN(CCc3ccccc3)CC2)CN1	+
CCc1ccc(NS(=O)(=O)c2cc(N3C(=O)CCS3(=O)=O)ccc2C)cc1	i
COc1cc(O)ccc1-c1nccn1Cc1cccc(OC)c1OC	i
Cc1cc(C)n2nc(N(Cc3ccccc3C)S(=O)(=O)c3ccccc3)nc2n1	i
CC(=O)Nc1cccc(NC(=O)c2nc3ccccc3n(C)c2=O)c1	+
Cn1ncc(N2CCC(CNC(=O)Cc3ccc(O)c(Cl)c3)C2)cc1=O (configuration not stated)	i
CC(=O)Nc1ccc(Nc2nc(-c3nnc(-c4ccc(C)cc4)o3)nc3ccccc23)cc1	i
Cc1cccc(C(=O)Nc2nc3n(n2)C(c2ccccc2Cl)C=C(c2ccc(Cl)cc2)N3)c1 (configuration not stated)	i
CCCN(CCC)c1ncc(NS(=O)(=O)CC)cc1C(=O)O	i
COc1ccc(CNC(=O)C2CCCN2c2nnc(N3CCCC3=O)s2)cc1OC (configuration not stated)	+
CCCC(=O)Nc1nc2n(n1)C(c1c(F)cccc1Cl)C=C(c1ccccc1)N2 (configuration not stated)	+
Cc1cnc(CN(C)C(=O)c2ccc(OCC(=O)N3CCCCC3)cc2)[nH]1	+
CCNC(=O)CN1c2ccc(Br)cc2-c2ccccc2S1(=O)=O	+
COc1cccc(OCC(=O)Nc2cc(N3CCCS3(=O)=O)ccc2C)c1	i
O=C1NCC(=O)N2CCN(Cc3ccc4c(c3)Cc3ccccc3-4)CC12 (configuration not stated)	i
COc1ccc(C2C=C(c3ccccc3)Nc3nc(NC(=O)CCC(=O)O)nn32)cc1 (configuration not stated)	i
CCc1cccc(CC)c1NS(=O)(=O)c1cc(N2C(=O)CCS2(=O)=O)ccc1OC	i
Cc1nn(C)c(C)c1-c1c(-c2ccccc2)ncn1C(C)CCc1ccco1 (configuration not stated)	i
CCc1ccc2occ(CC(=O)N3C[C@@H](N)C[C@H]3C(=O)NC(C)C)c2c1	i
Cc1nc(SCc2nc(-c3ccc(Cl)cc3)oc2C)[nH]c(=O)c1C	i
CCCc1cc(=O)n2[nH]c(CNc3ccc(C)cc3)nc2n1	+
COc1ccc(OC)c(Nc2nc(NCC3CCCO3)nc3c2cnn3-c2ccccc2)c1 (configuration not stated)	i
SMILES	FECH inh
Cc1cc(CN2CCCC2)ccc1Oc1ccc(C(=O)N2CCCCC2)cn1	i
CN(C)Cc1nnc(C(=O)N(C)CCC(O)c2ccccc2)o1 (configuration not stated)	i
COc1cc2c(cc1O)C(c1cnc(-c3cccc(C)c3)nc1)CC(=O)N2 (configuration not stated)	i
Cc1cncc(NC(=O)c2ccc(CN(C)Cc3noc(C)n3)cc2)c1	i
COc1ccccc1-c1nc(Cn2c(=O)c3cnc(-c4cccnc4)nc3n(C)c2=O)c(C)o1	i
Cc1nc2ccc(C(=O)N(C)CCC3CCCCO3)cc2nc1C (configuration not stated)	i
CNC(=O)[C@@H]1C[C@@H](N)CN1Cc1cc(C)n(-c2cccnc2)c1C	i
C=CCSc1ncc(Cl)c(C(=O)Nc2ccc(S(N)(=O)=O)cc2)n1	i
COc1cccc(CN(C(=O)Cc2ccncc2)C2CC2)c1	i
O=C(Cn1ncnn1)N1CCOc2c(O)cc(-c3cccc(Cl)c3)cc2C1	i
CCOC(=O)c1ccccc1NC(=O)CN1CCN(Cc2ccccc2C)S1(=O)=O	i
Cc1cc(C)n(-c2cc(Nc3ccc(F)cc3)ncn2)n1	i
Cc1cc(=O)n2[nH]c(NCc3ccc(C(=O)NCc4ccccc4)cc3)nc2n1	i
COCCCNC(=O)c1ccc(Cn2c(=O)c3cc(OC)c(OC)cc3n(CC(N)=O)c2=O)cc1	i
Cc1cccc(CN2CCCC(O)(CN(C)Cc3ccc4nonc4c3)C2=O)c1 (configuration not stated)	i
COc1cccc(OCC(=O)Nc2cc(C)nn2-c2ncnc3c2cnn3-c2cccc(C)c2C)c1	i
COc1ccc(CNS(=O)(=O)c2ccc3c(c2)CCN3C(=O)CCC(=O)N2CCOCC2)cc1	i
Cc1nc(CN(C)C(=O)CSc2ccc(Cl)cc2)no1	i
O=c1c(Nc2ccc(F)cc2Cl)c(-c2ccc3c(c2)CCCC3)c1=O	+
O=C(O)c1[nH]ncc1CN1CCN(c2nnc(C(F)(F)F)s2)CC1	i
Cc1cc(C)n2nc(CN(C(=O)C3CCCCC3)c3cccc(Cl)c3)nc2n1	i
Cc1c(NC(=O)CCc2ccncc2)cccc1C(=O)Nc1nccs1	i
CCCCN(Cc1ccc(F)cc1)C(=O)C1(N)CC1	i
CCCNC(=O)Cn1c(=O)n(Cc2ccc(C(=O)NCCC)cc2)c(=O)c2cc(OC)c(OC)cc21	i
CCN1C(SCC(=O)Nc2ccccc2C)=NS(=O)(=O)c2ccccc21	+
SMILES	FECH inh
CC1=CC[C@@H]2CN(Cc3ccccc3OCC(=O)N(C)C)C[C@@H]2C1	i
Cc1cccc(Nc2nc(N3CCCC(C)C3)nc3c2cnn3-c2ccccc2)c1 (configuration not stated)	i
Cc1cc(C)n2nc(CN(C(=O)c3ccccc3C)c3cccc(Cl)c3)nc2n1	i
COc1ccc(CNc2nc3nc(CNc4cccc(C(F)(F)F)c4)cc(=O)n3[nH]2)cc1	i
COC(=O)c1ccc(NS(=O)(=O)c2cc(N3C(=O)CCS3(=O)=O)ccc2C)cc1	i
COc1cccc(CN2CC(=O)N(Cc3ccccc3)c3ccccc3S2(=O)=O)c1	i
Cc1c(Cl)cccc1NC(=O)CN1CCN(Cc2ccc(F)cc2Cl)S1(=O)=O	+
CC(C)(Oc1ccc2c(c1)CCC2)C(=O)N1CCOC2(CNCCOC2)C1 (configuration not stated)	i
O=c1cc(CNc2ccc(F)cc2)nc2nc(NCc3ccccc3)[nH]n12	i
Cc1ccc(-c2nc(C)cc(OCC(=O)Nc3cc(C)ccc3C)n2)cc1	i
COCc1cc(CN(C)c2ncnc3[nH]ccc23)[nH]n1	i
CCOC(=O)CCc1c(C)nc2nc(CNc3ccc(C)c(Cl)c3)[nH]n2c1=O	+
Cc1oc(-c2ccc(OC(C)C)cc2)nc1CSc1nc(-c2ccccc2)cc(=O)[nH]1	i
O=C(CCN1CCCCO1)N(Cc1ccccc1)Cc1nccs1	i
CCOc1ccccc1C(=O)Nc1ccccc1Sc1c(C)c(C)nc2ncnn12	i
O=C(NCc1ccccn1)c1nc[nH]c1C(=O)NCc1ccccc1	+
COc1ccc(CNc2nc3nc(CNc4cccc(C)c4C)cc(=O)n3[nH]2)cc1	i
Cn1c(=O)c(C(=O)Nc2ccc(F)cc2)nc2ccccc21	i
O=C(NC1CCCCNC1=O)c1nc[nH]c1C(=O)NCc1ccccn1 (configuration not stated)	i
COc1ccc(N2C(=O)N(CC(=O)NCCc3ccccc3)c3ccccc3S2(=O)=O)cc1OC	i
CC(C)c1cc(=O)n2[nH]c(CNc3ccccc3)nc2n1	+
CC(C)(C)CNC(=O)c1[nH]cnc1C(=O)NCCc1c[nH]c2ccccc12	i
CCCc1c(C)nc2ncnn2c1Sc1ccc(NC(=O)CC)cc1	i
CNC(=O)c1ccc(Cn2c(=O)c3cc(OC)c(OC)cc3n(CC(=O)NCCC(C)C)c2=O)cc1	+
Cc1cc(NCc2ccccc2)n2nc(-c3cccnc3)nc2n1	i
CSc1ccccc1NC(=O)CN1c2ccc(C(C)C)cc2-c2ccccc2S1(=O)=O	i
